HT1080 IDH1KD tx – kills HT-1080 cells with IDH1 knockdown | HT-1080 IDH1 knockdown viability, ATP luminescence, 48 h | Potency, µM (top dose mostly 46.1 µM), actives largely listed as cytotoxic | 360,000 tested, 2% active
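HT-1080-IDH1KD cells (IDH1 knocked down), 750/well in RPMI with 5% FBS, treated with compound 48 h at 37 degrees C. Viability by CellTiter-Glo luminescence, normalised to DMSO and no-cell wells; concentration-response curves classed.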
TDP1 cell noCPT – qHTS for Inhibitors of human tyrosyl-DNA phosphodiesterase 1 (TDP1): qHTS in cells in absence of CPT | 420,000 tested, 15% active | AID 686978, 2013 | DT40 Tdp1-/- hTDP1 cells, no CPT, ATP luminescence, 48 h | Potency, µM (doses to about 46.2 µM), usual class: inhibitors; note: nearly all actives have a fitted effect of over 55% in size
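No-CPT arm: Tdp1-/-;hTDP1 DT40 cells (400/well) plus compounds, incubated ≥48 hr at 37 °C. Readout CellTiter-Glo luminescence.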
TGFb SMAD3 inh – inhibitors of TGF-b signaling; HepG2 CAGA-GFP TGF-b/SMAD3 reporter, GFP fluorescence, 18 h; TGF-beta stimulated, 500 pg/mL final; Potency, µM (top dose mostly 46.1 µM), most hits filed as inhibitors; 410,000 tested, 1.2% active; AID 588855; note: nearly all actives have a fitted effect of over 65% in size
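HEPG2 CAGA-GFP reporter cells (1000/well, DMEM with 1% FBS) received compounds, then recombinant TGF-beta at 500 pg/mL final for 18 hours at 37 degrees C. Per-cell GFP summed per well was normalised to unstimulated and stimulated DMSO controls before curve fitting.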
HT1080NT lethal – kills 2HG-producing HT-1080-NT fibrosarcoma cells. HT-1080-NT fibrosarcoma viability, CellTiter-Glo ATP luminescence, 48 h. Potency, µM (highest dose often 46.1 µM), actives largely listed as cytotoxic. 360,000 tested, 1.6% active. AID 686970;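 note: NT is the 2HG producing partner of a matched IDH1 knockdown line; nearly all actives have a fitted effect of over 55% in size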
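Luminescent CellTiter-Glo readout after 48 hours of compound exposure at 37 degrees C defined viability of HT-1080-NT cells. Activity was normalized to DMSO wells and cell-free media wells; concentration-response curves were fitted and assigned curve classes.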
TDP1 cell CPT – DT40-hTDP1 cell growth loss with CPT | chicken DT40 Tdp1-/-;hTDP1 cells + 20 nM CPT, ATP luminescence, 48 h | Potency, µM (titrated, usually from 46.2 µM), actives largely listed as inhibitors | 420,000 tested, 12% active | AID 686979; note: nearly all actives have a fitted effect of over 55% in size
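Chicken DT40 Tdp1-/- cells complemented with human TDP1, 400 cells/well, exposed to compounds plus 20 nM camptothecin for at least 48 h at 37 C; viability read as ATP content by CellTiter-Glo luminescence.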
HepG2 viability – HepG2 cytotoxicity, counter-screen for TGF-b inhibitors; HepG2 CAGA-GFP viability, ATP luminescence, 18 h; Potency, µM (series often up to 46.1 µM), hits mostly cytotoxic; 410,000 tested, 0.76% active; AID 588856
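HepG2 CAGA-GFP cells (1000/well, DMEM with 1% FBS) received compound, then TGF-beta at 500 pg/mL final, and were incubated 18 hours at 37 degrees C. Viability was read by CellTiter-Glo luminescence. Media-only wells were set as complete cell-killing and DMSO as no toxicity.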
Hits are given with their value; n = inactive; u = inconclusive; x = no result given; [ ] = remark or other dose. Shown are actives, neighbours in structure and some others; about 17% of the full set was active somewhere. Calls come from the whole dose curve; as a rule, active = well fitted curve in the direction sought with a large enough effect; inconclusive = small, poorly fitted or top-dose-only effect, or another doubt; inactive = no such curve, though single readings can be large; an effect the other way counts as inactive or inconclusive.

SMILES | HT1080 IDH1KD tx | TDP1 cell noCPT | TGFb SMAD3 inh | HT1080NT lethal | TDP1 cell CPT | HepG2 viability
COc1ccc(-c2cc(C(=O)Nc3ccc(C)c(C)c3)no2)cc1 | n | u | n | n | u | n
COc1ccc(C(=O)NC(=O)COC(=O)C2CC2C)cc1 (stereo unspecified) | n | n | n | n | n | n
CN(CC(=O)Nc1cccc(F)c1)C(=O)CN1C(=O)NC2(CCCCC2)C1=O | n | 21µM | n | n | u | n
Cc1ccc(-c2cc(-c3ccc(F)cc3)nc(N)c2C#N)o1 | n | 18µM | n | n | u | n
Cc1cccc(OCCCCn2nnc3sc4c(c3c2=O)CCC(C)C4)c1 (stereo unspecified) | x | n | n | x | n | n
Cc1nn(-c2ccc(Cl)cc2Cl)c(C)c1C(=O)O | n | n | n | n | n | n
NC(Cc1ccc(C(F)(F)F)cc1)c1csc(Nc2cc(Oc3ccccc3)ncn2)n1 (stereo unspecified) | u | u | u | u | u | n
COc1ccccc1-c1nn(-c2ccccc2)cc1C(=O)NCC(c1ccco1)N1CCCC1 (stereo unspecified) | n | u | n | n | u | n
COc1cccc(C(=O)NCC(c2ccc(N(C)C)cc2)N2CCc3ccccc32)c1 (stereo unspecified) | x | u | n | x | 8.2µM | n
O=C(/C=C/c1ccc(Cl)cc1Cl)OCC(=O)N1CCCC1 | n | n | n | n | n | n
CN(C)C(=O)c1cn(-c2ccccc2)nc1-c1cc2ccccc2o1 | n | n | n | n | n | n
O=C(O)c1ccn(CSc2cc(Cl)ccc2Cl)n1 | n | u | n | n | n | n
CC1CCN(S(=O)(=O)c2ccc3nc(Nc4ccc(C#N)cc4)ccc3c2)CC1 | x | 20.6µM | 10µM | x | u | n
CCOc1ccc(NC(=S)NC(=O)/C=C/c2ccc(C)cc2)c([N+](=O)[O-])c1 | n | 13µM | n | n | 14.6µM | n
CC(C)n1ncc2c(C(=O)O)cc(C3CC3)nc21 | n | n | n | n | u | n
C=C(C)C1Cc2c(C)nn(-c3ccccc3)c2C1 (stereo unspecified) | n | n | n | n | n | n
CCOC(=O)Cc1c(C)nc2c(-c3ccccc3)c[nH]n2c1=O | n | 2.3µM | n | n | 18µM | n
CC(=O)NC(c1ccccc1)c1nc(-c2cc3ccccc3o2)cs1 (stereo unspecified) | n | u | n | u | 23.1µM | n
COc1ccc(OCC(O)Cn2c(N3CCCCC3)nc3c2c(=O)n(C)c(=O)n3C)cc1 (stereo unspecified) | n | 16.4µM | n | n | u | n
CS(=O)(=O)N(CC(=O)Nc1cccc([N+](=O)[O-])c1)c1ccccc1 | n | n | u | n | n | n
O=C(Nc1cccc(-c2csc(Nc3cccc(C(F)(F)F)c3)n2)c1)c1cc([N+](=O)[O-])cc(C(F)(F)F)c1 | n | 5.8µM | n | n | 7.3µM | n
CCOc1ccc(CCNC(=O)CCc2c(C)nc3c4c(C)cc(C)nc4nn3c2C)cc1 | x | n | x | x | n | n
Nc1nc(-c2ccc3ccccc3c2)c(C2(O)C(=O)Nc3c(Br)cc(F)cc32)s1 (stereo unspecified) | n | n | n | n[9.24 µM] | n | n
CC(=O)Nc1ccc(S(=O)(=O)NC2=C(N3CCN(Cc4ccccc4)CC3)C(=O)c3ccccc3C2=O)cc1 | u | u | u | u | 10µM | n
Cc1cccc(OCCSc2nnc(-c3cccs3)o2)c1 | x | u | u | x | n | n
Cc1ccc(NC(=O)C2CCCN(S(=O)(=O)c3c(C)noc3C)C2)c(Br)c1 (stereo unspecified) | n | u | n | n | 20.6µM | n
CCc1ccccc1NC(=O)/C(=C/c1ccco1)c1ccccc1 | n | 18.4µM | n | n | u | n
COc1ccc(NC(=O)C2=CC(c3ccc(C)cc3)=NS(=O)(=O)N2C)cc1 | n | 23µM | u | n | 16µM | n
O=C(Nc1ccccc1)[C@@H]1CC=C[C@@H]2CCN(C3CC3)C(=O)[C@@H]21 | x | n | n | x | n | n

Screening results from PubChem BioAssay.
